# Cycloheximide cs = affects cycloheximide protein synthesis inhibition readout, counter-screen; cell reporter, cycloheximide protein synthesis inhibition counterscreen; max response, %; 300,000 tested, 12% active; AID 2314; in the data active = max response mostly above about 13%, no sharp cut-off; inactive = mostly below about 14%; also: read at 38.3 µM for the half of the compounds with a filed dose; 0% is about no effect
# Giardia FBPA inh = inhibitors of Giardia lamblia fructose-1,6-bisphosphate aldolase; A8B2U2; Potency, µM (series often up to 59.6 µM), for inactives: at the highest dose activity, negative = inhibition, hits mostly inhibitors; AID 2451; purified Giardia FBPA; 290,000 tested, 0.71% active; also: potency is read from the fitted curve at half-maximal effect; % is scaled to controls: 0 for no effect and ±100 for the full control effect; nearly all actives have a fitted effect of over 55% in size
# Target sequence (A8B2U2 whole entry, looked up): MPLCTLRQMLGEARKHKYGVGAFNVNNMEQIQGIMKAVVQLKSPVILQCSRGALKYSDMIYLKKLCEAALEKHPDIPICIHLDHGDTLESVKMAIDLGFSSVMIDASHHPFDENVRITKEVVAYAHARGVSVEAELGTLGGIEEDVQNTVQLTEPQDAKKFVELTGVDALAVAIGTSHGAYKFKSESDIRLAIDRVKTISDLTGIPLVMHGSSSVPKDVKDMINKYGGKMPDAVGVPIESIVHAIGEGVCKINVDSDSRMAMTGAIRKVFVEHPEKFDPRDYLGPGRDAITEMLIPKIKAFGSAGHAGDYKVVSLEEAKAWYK
#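 40 nM FBPA preincubated 10 min at RT with compound (up to 57.5 uM final), then substrate plus GAPDH/TPI/NAD/arsenate coupling and diaphorase/resazurin added. Fluorescence read after 20 min at RT, 525/598 nm.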
# Pf growth 96h = inhibits malaria parasite growth, 96 h. P. falciparum luciferase reporter growth, 96 h. Potency, µM (highest dose often 28.7 µM), for inactives: at the top dose activity change, negative = inhibition, most hits filed as inhibitors. 320,000 tested, 6.9% active; also: potency is read from the fitted curve at half-maximal effect; % is scaled to controls: 0 for no effect and ±100 for the full control effect
#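 P. falciparum expressing integrated firefly luciferase grown in erythrocytes (2% hematocrit, 0.05% parasitemia final) with compounds for 96 hours at 37 C, 5% CO2. Growth inhibition read as loss of luminescence after adding luciferase detection reagent.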
# Shiga inhibitor = blocks Shiga toxin action in Vero cells; inhibition, % at 38.7 µM; AID 2315; Vero cells, Shiga toxin protein synthesis inhibition reporter; 290,000 tested, 9.2% active; in the data active = inhibition mostly above about 28%, no sharp cut-off; inactive = mostly below about 43%; also: 0% is about no effect
# NS1 function inh = inhibitors of influenza NS1 protein function; Potency, µM (titrated, usually from 46.1 µM), for the others: at the highest dose activity, positive = more growth; 270,000 tested, 0.4% active; calls by dose curve; also: potency is read from the fitted curve at half-maximal effect; actives are rising curves; nearly all actives have a fitted effect of over 50% in size
#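 OD600 was taken as the measure of yeast growth restored by compound in an NS1-expressing S. cerevisiae strain. Cells had been washed out of glucose medium and diluted 1:100 into galactose -URA medium, pH 6.0.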
# Pf growth 48h = inhibits P. falciparum growth in the first generation, 48 h; P. falciparum luciferase growth in erythrocytes, 48 h; Potency, µM (highest dose often 28.7 µM), without a hit: at the top dose activity change, negative = inhibition, usual class: inhibitors; 310,000 tested, 5.9% active; AID 504832; also: potency is read from the fitted curve at half-maximal effect; % is scaled to controls: 0 for no effect and ±100 for the full control effect
#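 Luciferase-expressing parasites in RBCs, 2% Hct / 0.1% parasitemia final; RPMI 1640 + 0.5% Albumax; 37 C, 5% CO2, one generation; luminescence read-out, lower signal = inhibition.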
# The depositor's hits bear a star; i = inactive; u = inconclusive; x = no result given; [ ] = dose if it differs, or a comment. Compounds with a hit are over-represented: about 21% of the library has one in this group of screens. Unless noted, calls follow the shape of the dose curve; as a rule, active = well fitted curve in the direction sought with a large enough effect; inconclusive = small, poorly fitted or top-dose-only effect, or another doubt; inactive = no such curve, though single readings can be large; an effect the other way counts as inactive or inconclusive.
SMILES,Cycloheximide cs,Giardia FBPA inh,Pf growth 96h,Shiga inhibitor,NS1 function inh,Pf growth 48h
CSc1ccc(C2c3[nH]c4ccccc4c3CCN2C(=O)c2cc(C)n(C)n2)cc1 (centres undefined),34*,-12%,32%,81*,12%,u
CCc1nc(OCc2ccco2)c2sc3nc4c(cc3c2n1)COC(C)(C)C4,4,-10%,x,5,-10%,-12%
COc1cc(/C=C2\SC(N3CCC(C)CC3)=NC2=O)ccc1O,42*,-14%,-16%,15,-10%,u
O=C(Nc1c2c(nn1-c1ccc([N+](=O)[O-])cc1)CS(=O)(=O)C2)c1cccs1,5,-3%,5.9µM*,7,u,u
Cc1ccc(SCC(=O)c2ccc(CC(=O)O)s2)cc1,20*,17%,121%,24,7%,50%
CC(OC(=O)CCN1C(=O)C2CC=CCC2C1=O)C(=O)Nc1cccc(C#N)c1 (centres undefined),x,x,21%,x,x,-27%
COc1ccc(CNC(=O)C(c2cccs2)N(Cc2ccco2)C(=O)Cc2cccs2)cc1 (centres undefined),-1,-4%,13%,10,-7%,13µM*
COc1cc(C2C(=O)c3ccccc3C2=O)ccc1O,59*,-13%,-16%,x,-3%,-17%
CCOC(=O)c1cn2nc(Oc3ccc(C)cc3)ccc2n1,43*,5%,-3%,98*,-1%,u
O=C(NN1CC(C(=O)OCc2ccc(Br)cc2)CC1=O)c1ccccc1 (centres undefined),-1,x,28%,-4,-10%,1%
COc1ccccc1NS(=O)(=O)c1cc2c3c(c1)CCN3C(=O)CC2,x,x,-12%,x,x,-12%
COc1ccc(OC)c(CNC(=O)CCn2nc(C)c3c(C)n(-c4ccccc4)nc3c2=O)c1,-3,x,12%,16,9%,-4%
COc1ccc(CC(=O)NC2CC(C)(C)NC(C)(C)C2)cc1OC,0,-12%,3%,-3,25%,-12%
COc1ccc(CCNC(=O)Cn2nnc(-c3ccc(OC)c(OC)c3)n2)cc1OC,-2,-3%,16%,-27,-3%,-10%
Cc1nc(C(=O)Nc2ccccc2)sc1C1(C)CC(c2cccnc2)=NO1 (centres undefined),25*,7%,91%,42*,-3%,67%
COc1cc(NC(=S)Nc2cccc(Cl)c2Cl)c(OC)cc1Cl,-2,-13%,2.9µM*,-24,14%,u
CCOC(=O)c1ccc2nc(NC(C)=O)sc2c1,48*,1%,-1%,56,x,263%
CCCCNC(=S)N(C)/N=C/c1c(C)[nH]c2ccccc12,-5,-21%,12µM*,-8,-2%,u
COc1ccccc1N1CCN(C(=O)C2CCN(S(=O)(=O)c3ccc4c(c3)CC(C)N4C(C)=O)CC2)CC1 (centres undefined),2,-8%,17%,6,-12%,12µM*
CCCn1c(C)cc(C(=O)COc2ncnc3sccc23)c1C,44*,-2%,9%[5.75 µM],105*,-8%,54%
Cc1ccc(C(=O)Cn2c3[n+](c4ccccc42)CC(O)CS3)cc1 (centres undefined),2,2%,10%,-8,4%,u
c1ccc2[nH]c(SCC3CCCCO3)nc2c1 (centres undefined),34*,-4%,i,105*,3%,i
N#C/C(=C(/O)c1cccs1)c1nc2ccccc2[nH]1,4,-17%,u,21,0%,u
O=C(O)CCSCCCN1C(=O)c2cccc3cccc(c23)C1=O,0,u,-55%,-5,x,-21%[5.75 µM]
Cc1csc(NC(=O)c2ccncc2)n1,3,-8%,-48%,6,8%,u
SMILES,Cycloheximide cs,Giardia FBPA inh,Pf growth 96h,Shiga inhibitor,NS1 function inh,Pf growth 48h
O=C(NNC(=O)c1ccccc1C(=O)O)c1ccc(O)cc1,23*,1%,-6%,96,3%,7%
Cc1ccc(C(=O)O)cc1NCc1ccncc1,1,4%,-15%,x,-22%,0%
CCOC(=O)Cc1csc(NC(=O)c2cc(C)cc(C)c2)n1,-2,-8%,u,19,-5%,5%
Cc1ccc(SCc2nc(-c3ccccn3)no2)cc1,25*,-2%,-3%,69*,-54%,139%
C=CCn1c(C)cc(C(=O)CN2NS(=O)(=O)c3ccccc3C2=O)c1C,33*,-1%,104%,87*,-6%,92%
O=S(=O)(Nc1nc2ccccc2nc1Cl)c1ccc(Br)cc1,-7,8%,-13%,4,x,28%
COc1ccc(C(=O)O)cc1OC,x,0%,x,x,x,x
Cc1ccc(SCC(=O)Nc2cccc(S(=O)(=O)N3CCOCC3)c2)cc1C,x,x,u,x,x,17µM*
O=C(NCCCN1CCCC1=O)c1ccc2c(c1)OCO2,15*,-10%,u,59*,-2%,45%
O=[N+]([O-])c1cc(C=Nc2cccc3c(O)cccc23)ccc1Cl,4,-9%,-28%,14,-18%,21%
O=C(CSc1ccc(Br)cc1)N1CCN(C(=O)c2ccco2)CC1,-2,1%,0%,-5,-6%,-19%
O=C(C1CC(c2ccc(F)cc2)=NO1)N1CCCc2ccccc21 (centres undefined),0,0%,2.1µM*,17,-8%,20%
Cc1cc(Nc2ccc(C)c(Cl)c2)nc(N2CCOCC2)n1,7.5*,-12%,u,13,-53%,u
COc1cc(OC)c(N(C)S(=O)(=O)c2cccc(C(=O)NC3=NCCS3)c2)cc1Cl,-3,-2%,u,8,8%,10µM*
O=C1C(=O)N(CCCn2ccnc2)C(c2ccc(Br)cc2)/C1=C(\O)c1ccc2c(c1)OCCO2 (centres undefined),-5,x,9.3µM*,-20,2%,0%
CCCn1c(C)nc2c(c1=O)c1nc3ccccc3nc1n2-c1ccc2c(c1)OCCO2,x,x,x,x,19%,x
CCCCCOP(=O)(OCCCCC)C1(NS(=O)(=O)c2ccccc2)C=CC(=O)c2ccccc21 (centres undefined),-4,-13%,7.4µM*,-22,6%,9.3µM*
NC(=O)C1Cc2ccccc2CN1C(=O)c1nn(Cc2ccccc2)c(=O)c2ccccc12 (centres undefined),x,x,5.9µM*,x,x,9.3µM*
O=C(N/N=C1\CCc2ccccc21)c1ccncc1,46*,1%,67%,56*,-3%,129%
Cn1c(SCc2cccc(F)c2)nnc1-c1cnccn1,29*,4%,0%,64*,-4%,19%
COCc1cc(C)nc(SCC(=O)Nc2cccc(C)c2C)c1C#N,-2,11%,u,16,8%,u
O=C(Cn1cnc2c(cnn2-c2ccc(Cl)cc2)c1=O)NCCc1ccccc1,-1,-2%,x,-4,6%,44%
CC1CCc2c(C(=O)Nc3cccc(-c4nn[nH]n4)c3)csc2C1 (centres undefined),19,-13%,3%,40,-5%,50%
COc1ccccc1NC(=O)COC(=O)c1ccccc1OCC(=O)Nc1ccc(SC(F)F)cc1,-1,1%,16%,-11,-6%,46%

# High-throughput results: PubChem, National Center for Advancing Translational Sciences (NCATS)
